Screens deposited in PubChem BioAssay by several laboratories.
Rows were chosen to be rich in hits. Some 3.2% of all compounds tested hit in one or more screens of this group.
Mcl1 Bid PPI: Mcl-1/Bid binding inhibitors, primary screen, biochemical, TR-FRET, 1536-well | Induced myeloid leukemia cell differentiation protein Mcl-1 (Homo sapiens), Q07820 | inhibition, % at 21.7 µM | 220,000 compounds, 0.97% hits | TR-FRET Mcl-1/Bid-Dy647 peptide binding;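 active means compounds that cut the binding signal by more than half at the single screening dose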;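 further: His-tagged Mcl-1 with europium anti-His antibody binding Bid BH3 peptide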
Mcl1-Noxa inh: Mcl-1/Noxa binding inhibitors, primary screen, biochemical, TR-FRET, 1536-well; Induced myeloid leukemia cell differentiation protein Mcl-1 (Homo sapiens), Q07820; TR-FRET Mcl-1/Noxa peptide binding, 2 h; inhibition, % at 21.7 µM; 220,000 compounds, 1.5% hits; AID 1022, 2008;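 active means compounds that cut the protein-peptide binding signal by more than 50% relative to plate controls in a single-dose test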;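 further: His-tagged Mcl-1 with rhodamine Noxa BH3 peptide and terbium anti-His antibody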
Mcl-1 Bim block: inhibitors of Bim peptide binding to Mcl-1, primary screen, biochemical, bead-based flow cytometry, multiplex. 190,000 compounds, 0.1% hits. AID 1009, 2008. Induced myeloid leukemia cell differentiation protein Mcl-1 (Homo sapiens), Q07820. inhibition, % at 10 µM. Bim peptide-Mcl-1 binding; in the data active means inhibition above about 40%
14-3-3 Bad PPI: inhibitors of 14-3-3 zeta/Bad binding, primary screen, biochemical, TR-FRET, bovine 14-3-3 zeta. TR-FRET 14-3-3zeta/Dy647-pBad peptide displacement, 1 h. inhibition, % at 21.7 µM. 220,000 compounds, 0.71% hits. 14-3-3 protein zeta/delta (Bos taurus), P63103;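 active means inhibition above about 70%, limit read from the data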
Target sequence (P63103 whole entry, looked up): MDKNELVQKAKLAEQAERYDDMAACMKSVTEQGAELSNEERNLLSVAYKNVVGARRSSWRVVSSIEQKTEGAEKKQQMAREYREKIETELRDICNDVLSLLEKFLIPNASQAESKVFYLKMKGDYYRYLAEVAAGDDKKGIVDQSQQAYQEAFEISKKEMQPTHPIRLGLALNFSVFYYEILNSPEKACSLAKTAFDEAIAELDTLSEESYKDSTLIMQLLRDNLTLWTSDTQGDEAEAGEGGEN
NCF1 inh: p47phox/p22phox peptide binding inhibitors, primary screen, biochemical, uHTS, NADPH oxidase regulatory subunit. inhibition, % at 24.7 µM. fluorescence polarization, 2 h. 220,000 compounds, 0.53% hits. Neutrophil cytosol factor 1 (Homo sapiens), P14598. AID 1274, 2008;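 active means inhibition above about 30%, limit read from the data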
Of the large screens only hits and unclear results are named; the others gave an inactive call; [ ] = dose if it differs, or a comment.

CN(Cc1ccc2nonc2c1)Cc1nc(CC2CC2)no1	none
O=c1c2ccccc2sn1-c1cc(S(=O)(=O)N2CCOCC2)ccc1N1CCCC1	Mcl1-Noxa inh 64, NCF1 inh 58
CCN(CC)S(=O)(=O)c1ccc(OC)c(NC(=O)Cc2cccs2)c1	Mcl1-Noxa inh 55.8
CCc1c(C)nc(SCc2ccccn2)[nH]c1=O	none
COc1ccc(C(=O)/C=C/c2cc(OC)c(O)c(OC)c2)c(F)c1	Mcl1-Noxa inh 55.5
CC(/C=C1\SC(=S)N(NS(=O)(=O)c2ccc(C)cc2)C1=O)=C\c1ccccc1	Mcl1 Bid PPI 66, Mcl1-Noxa inh 94 (no result: Mcl-1 Bim block)
Cc1cc(C(=O)O)ccc1-c1ccc(/C=C2\NC(=O)N(Cc3ccccc3Cl)C2=O)o1	Mcl1-Noxa inh 61
COc1ccc2nc(-n3c(O)c(C4=c5ccccc5=NC4=O)[nH]c3=S)sc2c1	Mcl1 Bid PPI 99, Mcl1-Noxa inh 92, 14-3-3 Bad PPI 96[fluorescence artefact?]
CC(C)=CCN1CCN(Cc2ccc(Sc3nncn3C)o2)CC1CCO (centres undefined)	none
Cn1cc(Br)c(C(=O)NNC(=O)Nc2ccccc2C(F)(F)F)n1	none
O=C(CSc1ncc(-c2ccccc2)[nH]1)Nc1cccc(O)c1	none
CC(C)CNC(=O)COC(=O)c1c2c(nc3ccccc13)/C(=C/c1cccs1)CC2	none
O=C(Cc1cccc(C(F)(F)F)c1)NCC(c1ccco1)N1CCCCC1 (centres undefined)	14-3-3 Bad PPI 89
COc1ccccc1NS(=O)(=O)c1cccc(C(=O)NCc2ccco2)c1	none
CC(=O)Nc1ccc(NC(=S)NC(=O)/C=C/c2ccc(Cl)cc2)cc1	none
CCC(C)OC(=O)C1=C(C)NC2=C(C(=O)C(C(=O)OC)C(C)C2)C1c1ccc(N(C)C)cc1 (centres undefined)	Mcl1-Noxa inh 60
CCc1ccc(C2C(C#N)=C(N)SC(N)=C2C#N)s1	none
OCCN(CCO)c1ncnc2c1sc1nc(N3CCOCC3)c3c(c12)CCCC3	none
Cn1nnnc1SCC(=O)NC1CCCc2ccccc21 (centres undefined)	none
C/C=C/C=C/[C@H]1Cc2cc(O)cc(O)c2O1	Mcl1-Noxa inh 56 (no result: Mcl-1 Bim block)
C=CCN(Cc1cn(C)nc1-c1cccc(Cl)c1)C1CCS(=O)(=O)C1 (centres undefined)	14-3-3 Bad PPI 96
COc1ccc(Br)cc1CN1CCCC(C(=O)N2CCCCCC2)C1 (centres undefined)	none
CCN(CC)S(=O)(=O)c1ccc(Cl)c(NC(=O)COc2ccc(OC)cc2)c1	none
CC(=O)Nc1ccc(N=Cc2nc(-c3ccc(C)cc3)oc2O)cc1	Mcl1 Bid PPI 63.9, Mcl1-Noxa inh 65.0
CC1CCN(c2c(NCC3CCC(C(=O)NC4CCCCCC4)CC3)c(=O)c2=O)CC1 (centres undefined)	14-3-3 Bad PPI 86 (no result: Mcl-1 Bim block)
CCC(=O)c1c[nH]c(C(=O)NCc2cccnc2)c1	14-3-3 Bad PPI 80
CCNC(=O)COC(=O)c1cc(-c2ccco2)nc2ccccc12	Mcl1-Noxa inh 81 (no result: Mcl-1 Bim block)
N=C1C(c2nc3ccccc3c(=O)[nH]2)=C(O)CN1c1ccccc1	none
Cc1ccc(-c2nc3c(c(=O)[nH]c(=O)n3Cc3ccccc3)n2C)s1	Mcl1 Bid PPI 65.3 (no result: Mcl-1 Bim block)
CCOc1ccc(N(C)S(=O)(=O)c2ccc3[nH]cc(C(=O)NCC4CCCO4)c(=O)c3c2)cc1 (centres undefined)	none
O=C1CC(=O)N(CCc2ccccc2)C(=O)N1CCc1ccccc1	none
CCOc1ccccc1N(C(=O)Nc1cccc(Cl)c1)C1=NC(C)CS1 (centres undefined)	NCF1 inh 35
C=C(C)C(=O)N1CC2(CC(c3cccc(NC(=O)/C=C\C=C/C)c3)=NO2)C[C@H]1C(N)=O (some centres undefined)	none (no result: Mcl-1 Bim block)
O=C1c2ccccc2C(=O)c2c1ccc(C(=O)N1CCCCC1)c2NCCO	none
O=C(CSc1nnc(-c2ccco2)o1)c1ccccc1	none
C/C=C\C=C/C(=O)Nc1cccc(C2=NOC3(C2)C[C@@H](C(N)=O)N(C(=O)/C=C/C=C\C)C3)c1 (some centres undefined)	Mcl1-Noxa inh 54.3 (no result: Mcl-1 Bim block)
Cn1nc(NC(=O)CC23CC4CC(CC(C4)C2)C3)c2c(F)cccc21	none (no result: Mcl-1 Bim block)
CCCCNC(=O)Oc1c(Br)cc2sc(=O)oc2c1Br	Mcl1-Noxa inh 51.8 (no result: Mcl-1 Bim block)
